Activity calls are given as the source filed them.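 How the source made its calls, unless noted: active means inhibition of the reporter signal at or above 50%; inactive means inhibition below 50%.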
What was measured:
[1] = inhibitors of TNFa-induced NFkB p65 translocation, primary screen, imaging, HUVEC, MLSMR starter and 10KST1 sets (AID 438;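 active means inhibition above 20% together with a positive visual image hit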;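 further: compound added about 3h40 before a 20 min TNFalpha stimulation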;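 on inhibition: signal is the nuclear over cytoplasmic p65 intensity ratio per well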); details: HUVEC TNFa-induced p65 nuclear translocation; cell count: measured here: nuclei count (cytotoxicity indicator), at 2.08 µM; inhibition: at 2 µM, stronger effect = higher value, 0% TNFa-plus-vehicle, 100% no-TNFa wells
[2] = reduction of polyQ htt aggregates in cells – imaging, exon1htt(103Q)mCFP cells, high-content imaging, primary screen (AID 483;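 active means visual image review flags a hit and inhibition of aggregation exceeds 20%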;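 further: compound exposure lasted 3 days before fixation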;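 on nuclei count: percent of the per-plate median nuclei count of sample wells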); details: exon1htt(103Q)mCFP cell line, aggregate imaging, at 2 µM; inhibition of aggregation: stronger effect = higher value; nuclei count: measured here: cell count, toxicity
[3] = endothelial E-selectin expression blockers – imaging, HUVEC, immunofluorescence, MLSMR starter and 10KST1 sets, primary screen (AID 487;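 active means visually confirmed hit in the image check and inhibition above 20%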;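 on inhibition: signal is fraction of cell area covered by stained E-selectin grains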;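 on nuclei count: 100% = median nuclei count of all wells on the same plate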); details: HUVEC TNFalpha-induced E-selectin immunofluorescence imaging, at 2 µM; inhibition: stronger effect = higher value; nuclei count: measured here: cell number, toxicity
[4] = biological target: Voltage-gated potassium channel subunit beta-2 (Rattus norvegicus) (UniProt P62483); test: inhibitors of rat Kvbeta2 reductase activity – biochemical, NADPH fluorescence, primary screen (AID 622;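 active means fluorescence slope higher than the sample average by over 3 SD, cut at about -0.22 in these data, passing the limit was not always enough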;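 further: slope of raw intensity against log time taken from 70 to 1610 s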); details: recombinant KvBeta, 4-cyanobenzaldehyde reduction, at 10 µM, stronger effect = higher value
Chain of Voltage-gated potassium channel subunit beta-2 (Rattus norvegicus) (P62483 whole entry, looked up): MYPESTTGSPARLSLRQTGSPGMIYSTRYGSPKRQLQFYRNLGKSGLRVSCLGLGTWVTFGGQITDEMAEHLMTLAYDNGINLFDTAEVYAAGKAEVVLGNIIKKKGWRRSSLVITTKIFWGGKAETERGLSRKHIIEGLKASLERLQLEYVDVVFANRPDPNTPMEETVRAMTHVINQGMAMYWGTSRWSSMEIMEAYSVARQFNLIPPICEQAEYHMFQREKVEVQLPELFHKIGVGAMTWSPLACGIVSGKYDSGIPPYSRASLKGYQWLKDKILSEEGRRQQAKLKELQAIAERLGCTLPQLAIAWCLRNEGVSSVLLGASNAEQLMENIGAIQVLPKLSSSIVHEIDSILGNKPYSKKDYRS

[5] = biological target: Voltage-gated potassium channel subunit beta-2 (Rattus norvegicus) (UniProt P62483); test: enhancers of rat Kvbeta2 NADPH turnover – biochemical, NADPH fluorescence, primary screen (AID 623;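 active means NADPH fluorescence slope more negative than the mean of all samples by about 3 SD, 99.7% confidence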;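 further: fluorescence intensity change per second fitted from 20 to 320 s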); details: Recombinant KvBeta, NADPH fluorescence decrease slope, 10 min; at 10 µM; stronger effect = lower value
[6] = biological target: Alpha-2C adrenergic receptor (Homo sapiens) (UniProt P18825); test: compounds altering alpha2C-coupled GIRK flux – cell-based, HEK293 alpha2C/GIRK1/2, thallium flux, primary screen (AID 624;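 active means fluorescence slope after compound addition differing from the mean of all screened samples at 99.7% confidence, in either direction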;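 further: slope of fluorescence ratio to pre-addition baseline per second over 15 to 24 s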); details: thallium flux BTC fluorescence, at 10 µM, actives lie on both sides
Chain of Alpha-2C adrenergic receptor (Homo sapiens) (P18825 whole entry, looked up): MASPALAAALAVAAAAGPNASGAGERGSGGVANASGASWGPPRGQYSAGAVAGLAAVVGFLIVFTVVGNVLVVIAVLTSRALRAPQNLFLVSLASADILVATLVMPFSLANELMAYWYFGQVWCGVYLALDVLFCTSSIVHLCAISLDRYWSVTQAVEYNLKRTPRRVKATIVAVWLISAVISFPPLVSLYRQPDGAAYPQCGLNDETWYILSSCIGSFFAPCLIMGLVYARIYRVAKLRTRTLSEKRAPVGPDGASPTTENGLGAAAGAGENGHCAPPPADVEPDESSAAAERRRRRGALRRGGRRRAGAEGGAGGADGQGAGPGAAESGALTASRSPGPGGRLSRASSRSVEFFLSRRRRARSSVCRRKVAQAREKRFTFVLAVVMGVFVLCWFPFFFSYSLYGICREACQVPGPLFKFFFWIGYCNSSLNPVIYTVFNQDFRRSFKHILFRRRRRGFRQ

[7] = blockers of RIG-like receptor reporter activation – cell-based, Sendai virus stimulus, luciferase, 10K MLSCN set, TLR/RLR signaling modifier project, primary screen (AID 602276;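 active means inhibition at or above 50% at 10 µM; inactive means inhibition below 50%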;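 further: firefly luciferase from ISG56 promoter only with Renilla not read in this screen; 0% = Sendai virus plus DMSO and 100% = medium plus DMSO without virus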); details: HEK293 RL24 IRF3 luciferase reporter, at 10 µM, stronger effect = higher value
[8] = TLR3 IRF3 reporter activation blockers – cell-based, poly I:C stimulus, luciferase, 10K MLSCN set, primary screen (AID 602277); details: HEK293-TLR3 RL24 IRF3 luciferase reporter, at 10 µM, stronger effect = higher value

SMILES	cell count [1]	inhibition [1]	inhibition of aggregation [2]	nuclei count [2]	inhibition [3]	nuclei count [3]	fluorescence slope [4]	NADPH fluorescence slope [5]	slope [6]	inhibition [7]	inhibition [8]
Cc1cc(C(=O)COC(=O)C2COc3ccccc3O2)c(C)n1CC1CCCO1 (centres undefined)	460	0.5% (inactive)	19.3% (inactive)	81.4%	-126% (inactive)	119%	-0.373 (inactive)	-4.2e-05 (inactive)	0.00612 (inactive)	6.89% (inactive)	22.4% (inactive)
Nc1cc(-c2ccc(Br)cc2)nn1S(=O)(=O)c1ccccc1	807	6.9% (inactive)	-1% (inactive)	93.9%	-57.9% (inactive)	109%	-0.609 (inactive)	-1.6e-05 (inactive)	0.00722 (inactive)	6.44% (inactive)	32.2% (inactive)
Cn1cc(C2NC(=O)c3c(sc4c3CCCC4)N2)c2ccccc21 (centres undefined)	561	9.2% (inactive)	17.3% (inactive)	98.8%	-37.2% (inactive)	112%	-0.384 (inactive)	3.8e-05 (inactive)	0.00476 (inactive)	2.79% (inactive)	21.2% (inactive)
CCOc1cc(C(=O)Nc2ncccn2)cc(OCC)c1OCC	280	6.6% (inactive)	38% (active)	103%	-193% (inactive)	100%	-0.476 (inactive)	-2.8e-05 (inactive)	0.0062 (inactive)	8.28% (inactive)	27.2% (inactive)
CC(C)OC(=O)c1cccc(C(=O)O)n1	441	4.6% (inactive)	-5.9% (inactive)	92.5%	-285% (inactive)	110%	-0.495 (inactive)	-2.4e-05 (inactive)	0.00557 (inactive)	11.6% (inactive)	12.7% (inactive)
O=C(CC1Oc2ccc(Cl)cc2NC1=O)NC1CCCCCC1 (centres undefined)	615	-4.3% (inactive)	19.5% (inactive)	51.7%	0.7% (inactive)	100%	-0.544 (inactive)	-3.7e-05 (inactive)	0.00511 (inactive)	8.85% (inactive)	6.03% (inactive)
COC(=O)C1(C#N)C(c2ccccc2)C1(C(=O)OC)C(=O)OC (centres undefined)	450	2.6% (inactive)	-8.3% (inactive)	103%	-21.2% (inactive)	118%	-0.522 (inactive)	-2.1e-05 (inactive)	0.00516 (inactive)	13.2% (inactive)	26.1% (inactive)
Cc1cccc2cc(C#N)c(SCCN3CCCCC3)nc12	413	-7.1% (inactive)	-42.5% (inactive)	108%	-46.6% (inactive)	108%	-0.334 (inactive)	-4.3e-05 (inactive)	0.00498 (inactive)	13.4% (inactive)	99% (active)
CN(C)c1ccc(CNCCC2(O)CCOC(C)(C)C2)cc1 (centres undefined)	495	-1.4% (inactive)	3.5% (inactive)	89.5%	-25% (inactive)	114%	-0.472 (inactive)	-4.7e-06 (inactive)	0.00622 (inactive)	0.927% (inactive)	28.2% (inactive)
Nc1nc(N2C(=O)C3CC=CCC3C2=O)nn1-c1ccccc1 (centres undefined)	444	20.1% (inactive)	-11.6% (inactive)	109%	-23.5% (inactive)	132%	-0.474 (inactive)	2.4e-05 (inactive)	0.00364 (inactive)	-8.69% (inactive)	23.3% (inactive)
Cc1ccc2nc(NC(=O)C3CCCN(S(=O)(=O)c4cnc[nH]4)C3)sc2c1 (centres undefined)	567	6.9% (inactive)	-11.1% (inactive)	106%	-42.7% (inactive)	113%	-0.553 (inactive)	-6.7e-06 (inactive)	0.00608 (inactive)	-43.1% (inactive)	-79.3% (inactive)
Cn1c(=O)n(CC(=O)OCc2ccccc2)c(=O)c2c1nc1n2CCCN1C1CCCCC1	376	3.2% (inactive)	0.2% (inactive)	82.9%	25.3% (inactive)	92%	-0.479 (inactive)	-1.8e-05 (inactive)	0.00618 (inactive)	-2.49% (inactive)	17.2% (inactive)
CCOCCCNC(=O)C(c1ccc(C)cc1)N(Cc1ccc2c(c1)OCO2)C(=O)c1cnccn1 (centres undefined)	275	13.1% (inactive)	16.3% (inactive)	102%	-40.9% (inactive)	107%	-0.471 (inactive)	4.1e-05 (inactive)	0.00515 (inactive)	9.6% (inactive)	17% (inactive)
COc1cccc(/C=N/n2c(C)nc3ccccc32)c1OC	431	0.5% (inactive)	32.5% (active)	84.3%	-27.6% (inactive)	123%	-0.391 (inactive)	3.2e-05 (inactive)	0.00613 (inactive)	-7.57% (inactive)	-59.7% (inactive)
c1ccc(-c2ccc(-c3ccccn3)nn2)nc1	231	11.2% (inactive)	-2.4% (inactive)	67.7%	-48.9% (inactive)	121%	-0.419 (inactive)	-1.3e-05 (inactive)	0.00636 (inactive)	7.62% (inactive)	70.6% (active)
CNC(=O)c1ccc(N(Cc2ccccc2C)S(C)(=O)=O)cc1	710	-2.6% (inactive)	0.9% (inactive)	117%	-40.6% (inactive)	116%	-0.636 (inactive)	-4.1e-05 (inactive)	0.00383 (inactive)	11.8% (inactive)	11.4% (inactive)
C=C(C)Cn1c(N2CC(C)CC(C)C2)nc2c1c(=O)[nH]c(=O)n2C (centres undefined)	616	-8% (inactive)	-2.3% (inactive)	104%	-8.5% (inactive)	108%	-0.421 (inactive)	-1.7e-05 (inactive)	0.00499 (inactive)	12.7% (inactive)	41.2% (inactive)
COc1ccc(OC)c(S(=O)(=O)Nc2ccccc2SC)c1	623	-5% (inactive)	20% (inactive)	96.7%	20.9% (inactive)	85.2%	-0.486 (inactive)	-3.4e-05 (inactive)	0.00443 (inactive)	21% (inactive)	24% (inactive)
CCC(=O)Nc1ccc2nc(SCC(=O)N3CCCC3)sc2c1	709	-23.3% (inactive)	-2.1% (inactive)	102%	-56.1% (inactive)	122%	-0.503 (inactive)	-2.8e-05 (inactive)	0.00507 (inactive)	-25.3% (inactive)	-44.2% (inactive)

Source: PubChem BioAssay
